Results filed as inconclusive are left out. Calls of active or inactive are those of the source. Calls come from the whole dose curve.
Test: qHTS assay to identify small molecule agonists of the hypoxia (HIF-1) signaling pathway - cell viability counter screen (AID 1224844); note: nearly all actives have a fitted effect of over 50% in size
Details: HRE-bla ME-180 viability, CellTiter-Glo luminescence, 17 h; series mostly up to 76.8 µM; activity change, negative = cytotoxicity: at the top concentration
From the text: National Center for Advancing Translational Sciences [NCATS]
NIH Chemical Genomics Center [NCGC]
U.S. Environmental Protection Agency [EPA]
National Institutes of Environmental Health Sciences [NIEHS]
National Toxicology Program [NTP]
U.S. Food and Drug Administration [FDA]
Hypoxia-inducible factor-1 (HIF-1) is the major hypoxia-regulated transcription factor that controls cellular responses to low oxygen concentration. HIF-1 is composed of two subunits: hypoxia responsive HIF-1-alpha and constitutively expressed HIF-1-beta, which is also known as aryl hydrocarbon receptor nuclear translocator. During hypoxic conditions, HIF-1-alpha heterodimerizes with HIF-1-beta and translocates into the nucleus where the HIF-1 complex binds to the hypoxia-response element (HRE) and activates expression of target genes such as VEGF (vascular endothelial growth factor). The HIF-1 pathway is essential to normal growth and development, and is involved in the pathophysiology of cancer, inflammation, and ischemia.
Using a beta-lactamase reporter-gene under control of the hypoxia response element, a cell-based assay [CellSensor(TM) HRE-bla ME-180 from Life Technologies, Carlsbad, CA] was used to measure hypoxia-induced signaling. Tox21 10K library compounds were measured for their ability to induce the reporter gene activity. The cytotoxicity of the Tox21 compound library against HRE-bla ME-180 cell line was tested in parallel by measuring cell viability using CellTiter-Glo assay (Promega, Madison, WI) in the same assay wells.
Tox21 Assay Protocol Summary:
HRE-bla ME-180 cells were dispensed at 2,000 cells per well in 6 uL of assay medium containing 0.5% dialyzed FBS into black wall/clear-bottom 1536-well plates using a Multidrop Combi (Thermo Scientific, Waltham, MA) dispenser. After the assay plates were incubated at 37C and 5% CO2 for 5 hrs, 23 nL of compounds dissolved in DMSO, positive controls or DMSO only was transferred to each well of the assay plate using a Pintool station (Kalypsys, San Diego, CA). The assay plates were incubated at 37C and 5% CO2 for 17 hrs. One uL of LiveBLAzerTM B/G FRET substrate (CCF4-AM) (Life Technologies) was added to each well using a Flying Reagent Dispenser (FRD, Aurora Discovery, San Diego, CA). After 2 hr incubation at room temperature, fluorescence intensity (405 nm excitation, 460 nm and 530 nm emissions) was measured using an Envision plate reader (PerkinElmer, Shelton, CT). For cytotoxicity, 4 ul/well of CellTiter-Glo reagent was added into the assay plates using an FRD. After 30 min incubation at room temperature, the luminescence intensity was measured using a ViewLux plate reader (PerkinElmer).
% is set by controls: 0 for no effect and ±100 for the full control effect; potency is the fitted concentration of half-maximal effect.

| SMILES | activity change, negative = cytotoxicity | Potency |
| --- | --- | --- |
| CCC(=O)OC(C)(C)C1CC=C(C)CC1 (stereo not given) | -11.2% (inactive) | – |
| CC(=O)Nc1ccc(/C=N/NC(N)=S)cc1 | 1.28% [at 35.3 µM] (inactive) | – |
| N#CCCNCCC#N | 7.25% (inactive) | – |
| COC(=O)C(C)=O | -4.61% (inactive) | – |
| Cc1occc1S | -10.1% (inactive) | – |
| CCCCCCCCCO | -3.52% (inactive) | – |
| c1ccc(CNCc2ccccc2)cc1 | 4.54% (inactive) | – |
| CCOC(=O)CC(C)C | 2.45% (inactive) | – |
| Cc1cc(CC(=O)O)c(C)n1-c1ccc(Cl)cc1 | -14.2% [at 35.3 µM] (inactive) | – |
| CC(C)(C)c1ccc(S)cc1 | -13.9% (inactive) | – |
| S=C(S)NCCNC(=S)S | -2.05% (inactive) | – |
| N#Cc1c(F)cccc1F | -20.6% (inactive) | – |
| O=C(O)COC(=O)Cc1ccccc1Nc1c(Cl)cccc1Cl | -17.8% [at 35.3 µM] (inactive) | – |
| Oc1ccc(O)c2c(O)cccc12 | 4.65% (inactive) | – |
| NCCCOCCOCCOCCCN | – | 15.5 µM (active) |
| C=CC(C)(CCC=C(C)C)OC(=O)c1ccccc1 (stereo not given) | -10.3% (inactive) | – |
| CC(C)(C)c1cc(CCC(=O)OCC(COC(=O)CCc2cc(C(C)(C)C)c(O)c(C(C)(C)C)c2)(COC(=O)CCc2cc(C(C)(C)C)c(O)c(C(C)(C)C)c2)COC(=O)CCc2cc(C(C)(C)C)c(O)c(C(C)(C)C)c2)cc(C(C)(C)C)c1O | -0.532% [at 35.3 µM] (inactive) | – |
| NCCCN(CCO)CCO | 1.52% (inactive) | – |
| CC(C)=CCCC(C)CC=O (stereo not given) | 2.62% (inactive) | – |
| c1ccc(OCc2ccc(CCCN3CCOCC3)cc2)cc1 | 6.68% [at 35.3 µM] (inactive) | – |

| SMILES | activity change, negative = cytotoxicity | Potency |
| --- | --- | --- |
| CCN(CC)CCOc1ccc2c(c1)C(=O)c1cc(OCCN(CC)CC)ccc1-2 | -2.09% [at 35.3 µM] (inactive) | – |
| Oc1ccc2c(c1)OCO2 | -0.344% (inactive) | – |
| CC(C)CCCC(C)CCO (stereo not given) | 1.63% (inactive) | – |
| CCCCCC/C=C/C=O | 4.59% (inactive) | – |
| CCCCCCCCC(CO)CCCCCC (stereo not given) | -0.955% (inactive) | – |
| CCCCCCCCCCCCCCC1CO1 (stereo not given) | 6.76% (inactive) | – |
| NC(N)=NN=C(/C=C/c1ccc([N+](=O)[O-])o1)/C=C/c1ccc([N+](=O)[O-])o1 | – | 8.49 µM (active) |
| OCCC1CCCCN1 (stereo not given) | 1.54% (inactive) | – |
| COc1ccc(C(C)=O)cc1 | 0.528% (inactive) | – |
| CCCCOCCOCCOCCOCCO | -24.2% (inactive) | – |
| N#Cc1cc2ccccc2c2ccccc12 | 14% (inactive) | – |
| COCCO | 11.6% (inactive) | – |
| CC(C)NCC(O)c1cc(O)cc(O)c1 (stereo not given) | 2.41% [at 35.3 µM] (inactive) | – |
| CC(O)C1CCCCC1 (stereo not given) | 6.81% (inactive) | – |
| COc1ccc(OC)c(OC)c1 | 12.5% (inactive) | – |
| O=C(O)C1CCC(C(=O)O)CC1 (stereo not given) | 11.4% (inactive) | – |
| CC(C)(C)c1cc(CO)cc(C(C)(C)C)c1O | 4.26% (inactive) | – |
| CCOc1cc(OCC)c(C(=O)CCC(=O)O)cc1OCC | 6.03% [at 35.3 µM] (inactive) | – |
| CCOC(=O)[C@H](CCc1ccccc1)N[C@H]1CCc2ccccc2N(CC(=O)O)C1=O | -13.5% [at 35.3 µM] (inactive) | – |
| O=C(O)c1cn(C2CC2)c2cc(Cl)c(F)cc2c1=O | -0.66% [at 35.3 µM] (inactive) | – |
